# Source: ChEMBL document CHEMBL2218924, “A broad activity screen in support of a chemogenomic map for kinase signalling research and drug discovery” (Biochem J, 2013)
# Experiments:
# [1] = molecular target: Mast/stem cell growth factor receptor Kit (Homo sapiens) (UniProt P10721); conditions: at 1 µM
# [2] = molecular target: Mast/stem cell growth factor receptor Kit (Homo sapiens) (UniProt P10721); conditions: at 10 µM
# [3] = molecular target: Proto-oncogene tyrosine-protein kinase Src (Homo sapiens) (UniProt P12931); conditions: at 1 µM
# Target sequence in this assay (P12931 2-536 limits assumed): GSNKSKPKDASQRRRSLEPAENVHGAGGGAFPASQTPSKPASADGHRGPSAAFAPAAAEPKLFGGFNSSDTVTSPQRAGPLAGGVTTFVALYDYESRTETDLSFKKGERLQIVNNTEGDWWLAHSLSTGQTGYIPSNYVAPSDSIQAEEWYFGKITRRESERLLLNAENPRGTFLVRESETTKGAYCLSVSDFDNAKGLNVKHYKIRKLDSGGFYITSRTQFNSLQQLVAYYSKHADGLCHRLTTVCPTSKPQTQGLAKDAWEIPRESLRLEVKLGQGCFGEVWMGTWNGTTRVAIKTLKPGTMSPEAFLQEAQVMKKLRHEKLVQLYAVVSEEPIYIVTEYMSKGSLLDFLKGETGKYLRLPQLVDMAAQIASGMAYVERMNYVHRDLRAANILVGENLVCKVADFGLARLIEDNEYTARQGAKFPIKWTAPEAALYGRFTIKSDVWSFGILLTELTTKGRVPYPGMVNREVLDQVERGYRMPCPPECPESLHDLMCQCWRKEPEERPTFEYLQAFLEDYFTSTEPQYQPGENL
# [4] = molecular target: Proto-oncogene tyrosine-protein kinase Src (Homo sapiens) (UniProt P12931); conditions: at 10 µM
# [5] = molecular target: Ribosomal protein S6 kinase beta-1 (Homo sapiens) (UniProt P23443); conditions: at 1 µM
# [6] = molecular target: Ribosomal protein S6 kinase beta-1 (Homo sapiens) (UniProt P23443); conditions: at 10 µM
# [7] = molecular target: T1, Serine/threonine-protein kinase NLK (Homo sapiens) (UniProt Q9UBE8); conditions: at 1 µM
# T1 sequence (whole entry): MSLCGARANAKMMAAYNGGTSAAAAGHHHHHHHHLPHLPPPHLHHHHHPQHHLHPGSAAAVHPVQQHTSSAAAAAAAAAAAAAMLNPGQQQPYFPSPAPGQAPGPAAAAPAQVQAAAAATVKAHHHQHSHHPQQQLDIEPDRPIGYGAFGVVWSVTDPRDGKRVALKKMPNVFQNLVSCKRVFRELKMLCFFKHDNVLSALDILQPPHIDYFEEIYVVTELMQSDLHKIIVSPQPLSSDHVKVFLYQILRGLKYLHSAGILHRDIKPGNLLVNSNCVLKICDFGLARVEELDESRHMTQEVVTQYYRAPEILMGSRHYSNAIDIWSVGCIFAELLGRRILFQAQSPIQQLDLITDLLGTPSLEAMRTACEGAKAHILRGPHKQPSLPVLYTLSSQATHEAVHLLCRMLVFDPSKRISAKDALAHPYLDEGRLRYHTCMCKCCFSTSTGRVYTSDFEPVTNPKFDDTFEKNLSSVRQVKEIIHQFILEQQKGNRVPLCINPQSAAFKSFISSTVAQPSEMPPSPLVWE
# [8] = molecular target: T1, Serine/threonine-protein kinase NLK (Homo sapiens); conditions: at 10 µM
# [9] = molecular target: Serine/threonine-protein kinase PAK 2 (Homo sapiens) (UniProt Q13177); conditions: at 1 µM
# [10] = molecular target: Serine/threonine-protein kinase PAK 2 (Homo sapiens) (UniProt Q13177); conditions: at 10 µM
# [11] = molecular target: Serine/threonine-protein kinase mTOR (Homo sapiens) (UniProt P42345); conditions: at 1 µM
# [12] = molecular target: Serine/threonine-protein kinase mTOR (Homo sapiens) (UniProt P42345); conditions: at 10 µM
# [13] = molecular target: Serine/threonine-protein kinase mTOR (Homo sapiens) (UniProt P42345); conditions: at 1 µM; remark: listed apart in the source
# [14] = molecular target: Serine/threonine-protein kinase mTOR (Homo sapiens) (UniProt P42345); conditions: at 10 µM; remark: listed apart in the source
# [15] = molecular target: Serine/threonine-protein kinase Nek6 (Homo sapiens) (UniProt Q9HC98); conditions: at 1 µM
# [16] = molecular target: Serine/threonine-protein kinase Nek6 (Homo sapiens) (UniProt Q9HC98); conditions: at 10 µM
# [17] = molecular target: Serine/threonine-protein kinase Nek7 (Homo sapiens) (UniProt Q8TDX7); conditions: at 1 µM
# [18] = molecular target: Serine/threonine-protein kinase Nek7 (Homo sapiens) (UniProt Q8TDX7); conditions: at 10 µM
# [19] = molecular target: T2, Eukaryotic elongation factor 2 kinase (Homo sapiens) (UniProt O00418); conditions: at 1 µM
# T2 sequence (whole entry): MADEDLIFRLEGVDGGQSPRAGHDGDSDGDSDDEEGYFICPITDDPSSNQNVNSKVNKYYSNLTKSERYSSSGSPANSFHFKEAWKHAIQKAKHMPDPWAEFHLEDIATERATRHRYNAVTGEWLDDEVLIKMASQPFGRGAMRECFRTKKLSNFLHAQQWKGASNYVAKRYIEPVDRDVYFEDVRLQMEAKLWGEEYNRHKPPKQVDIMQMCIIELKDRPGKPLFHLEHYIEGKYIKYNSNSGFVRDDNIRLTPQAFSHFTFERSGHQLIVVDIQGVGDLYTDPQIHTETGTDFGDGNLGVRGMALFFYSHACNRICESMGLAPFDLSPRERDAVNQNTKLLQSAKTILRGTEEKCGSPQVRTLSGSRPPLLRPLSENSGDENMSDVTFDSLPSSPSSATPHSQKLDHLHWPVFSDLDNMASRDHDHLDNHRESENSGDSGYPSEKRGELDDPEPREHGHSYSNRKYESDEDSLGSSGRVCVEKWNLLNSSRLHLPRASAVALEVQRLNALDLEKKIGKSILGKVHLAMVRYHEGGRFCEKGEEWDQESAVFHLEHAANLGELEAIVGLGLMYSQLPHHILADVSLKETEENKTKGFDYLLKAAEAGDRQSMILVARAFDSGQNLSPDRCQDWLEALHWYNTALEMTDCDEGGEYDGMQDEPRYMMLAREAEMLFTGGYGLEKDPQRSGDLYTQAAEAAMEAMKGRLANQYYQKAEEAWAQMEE
# [20] = molecular target: T2, Eukaryotic elongation factor 2 kinase (Homo sapiens); conditions: at 10 µM
# Chain of Serine/threonine-protein kinase Nek6 (Homo sapiens) (Q9HC98 whole entry): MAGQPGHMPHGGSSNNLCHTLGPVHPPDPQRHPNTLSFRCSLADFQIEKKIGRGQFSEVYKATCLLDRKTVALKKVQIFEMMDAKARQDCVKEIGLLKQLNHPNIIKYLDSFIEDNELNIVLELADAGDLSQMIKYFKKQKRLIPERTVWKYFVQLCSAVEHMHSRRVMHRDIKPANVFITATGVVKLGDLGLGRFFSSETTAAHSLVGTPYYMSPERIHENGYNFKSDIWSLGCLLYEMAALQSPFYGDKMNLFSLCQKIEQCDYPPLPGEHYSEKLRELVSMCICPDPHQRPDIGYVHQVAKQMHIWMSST
# Chain of Mast/stem cell growth factor receptor Kit (Homo sapiens) (P10721 whole entry): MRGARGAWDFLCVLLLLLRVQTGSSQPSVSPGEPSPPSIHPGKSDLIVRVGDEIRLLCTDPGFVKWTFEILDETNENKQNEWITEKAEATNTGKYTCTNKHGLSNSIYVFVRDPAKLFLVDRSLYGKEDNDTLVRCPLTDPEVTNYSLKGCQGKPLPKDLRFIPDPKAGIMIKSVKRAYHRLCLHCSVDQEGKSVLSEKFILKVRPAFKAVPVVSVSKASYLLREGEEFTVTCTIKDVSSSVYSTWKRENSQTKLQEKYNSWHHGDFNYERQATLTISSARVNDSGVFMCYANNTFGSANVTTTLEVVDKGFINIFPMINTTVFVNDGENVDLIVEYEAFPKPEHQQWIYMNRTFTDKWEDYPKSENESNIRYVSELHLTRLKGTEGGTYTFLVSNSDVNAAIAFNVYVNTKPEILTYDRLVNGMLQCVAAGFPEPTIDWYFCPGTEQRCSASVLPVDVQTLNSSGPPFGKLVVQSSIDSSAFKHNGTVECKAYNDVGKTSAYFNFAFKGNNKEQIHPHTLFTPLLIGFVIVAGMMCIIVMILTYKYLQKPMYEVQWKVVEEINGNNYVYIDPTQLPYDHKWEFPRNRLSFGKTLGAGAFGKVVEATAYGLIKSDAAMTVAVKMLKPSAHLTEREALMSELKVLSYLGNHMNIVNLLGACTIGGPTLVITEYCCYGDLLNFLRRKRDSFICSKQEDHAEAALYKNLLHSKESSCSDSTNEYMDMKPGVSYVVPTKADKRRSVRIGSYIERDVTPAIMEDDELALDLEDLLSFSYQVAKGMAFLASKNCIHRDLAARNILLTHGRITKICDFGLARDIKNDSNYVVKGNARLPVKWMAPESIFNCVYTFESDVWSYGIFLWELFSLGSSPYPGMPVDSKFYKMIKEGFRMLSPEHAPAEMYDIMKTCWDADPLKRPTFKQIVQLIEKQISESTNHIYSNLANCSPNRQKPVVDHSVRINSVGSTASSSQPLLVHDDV
# Chain of Serine/threonine-protein kinase PAK 2 (Homo sapiens) (Q13177 whole entry): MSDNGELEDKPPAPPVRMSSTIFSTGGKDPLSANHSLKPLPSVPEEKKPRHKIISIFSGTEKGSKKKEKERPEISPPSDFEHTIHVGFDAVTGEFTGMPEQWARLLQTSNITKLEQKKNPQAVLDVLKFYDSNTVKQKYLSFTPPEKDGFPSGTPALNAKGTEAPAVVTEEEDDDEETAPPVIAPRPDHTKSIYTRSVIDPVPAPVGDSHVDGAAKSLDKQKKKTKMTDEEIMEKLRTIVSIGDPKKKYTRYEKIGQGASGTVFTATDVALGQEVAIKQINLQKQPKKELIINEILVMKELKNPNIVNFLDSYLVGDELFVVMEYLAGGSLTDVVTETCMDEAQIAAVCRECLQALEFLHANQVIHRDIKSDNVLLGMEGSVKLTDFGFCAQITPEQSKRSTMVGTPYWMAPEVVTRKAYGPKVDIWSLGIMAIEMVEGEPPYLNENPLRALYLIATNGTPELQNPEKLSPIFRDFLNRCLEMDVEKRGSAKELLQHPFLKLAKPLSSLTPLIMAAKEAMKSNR
# Chain of Ribosomal protein S6 kinase beta-1 (Homo sapiens) (P23443 whole entry, looked up): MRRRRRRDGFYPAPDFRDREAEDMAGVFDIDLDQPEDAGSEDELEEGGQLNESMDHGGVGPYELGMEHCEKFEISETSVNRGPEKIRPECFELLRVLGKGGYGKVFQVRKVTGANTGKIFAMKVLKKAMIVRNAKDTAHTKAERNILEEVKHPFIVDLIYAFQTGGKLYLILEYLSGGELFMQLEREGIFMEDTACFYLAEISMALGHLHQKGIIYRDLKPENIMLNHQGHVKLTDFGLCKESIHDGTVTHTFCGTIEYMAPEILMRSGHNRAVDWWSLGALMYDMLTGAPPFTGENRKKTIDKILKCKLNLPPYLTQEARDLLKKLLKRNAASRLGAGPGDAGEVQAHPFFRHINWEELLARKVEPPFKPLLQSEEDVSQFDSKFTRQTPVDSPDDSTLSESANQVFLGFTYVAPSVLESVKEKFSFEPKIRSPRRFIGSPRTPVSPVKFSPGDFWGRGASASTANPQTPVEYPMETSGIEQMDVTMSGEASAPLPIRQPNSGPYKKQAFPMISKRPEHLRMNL
# Chain of Serine/threonine-protein kinase Nek7 (Homo sapiens) (Q8TDX7 whole entry, looked up): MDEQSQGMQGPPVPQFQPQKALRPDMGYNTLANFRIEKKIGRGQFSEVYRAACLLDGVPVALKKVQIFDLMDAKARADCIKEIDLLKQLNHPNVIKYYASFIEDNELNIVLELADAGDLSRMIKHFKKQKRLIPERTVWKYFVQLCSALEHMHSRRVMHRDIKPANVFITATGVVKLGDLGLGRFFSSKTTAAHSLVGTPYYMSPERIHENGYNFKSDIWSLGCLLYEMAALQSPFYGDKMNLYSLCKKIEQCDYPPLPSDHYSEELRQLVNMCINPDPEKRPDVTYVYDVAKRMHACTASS
Compound,residual activity [1] [%],residual activity [2] [%],residual activity [3] [%],residual activity [4] [%],residual activity [5] [%],residual activity [6] [%],residual activity [7] [%],residual activity [8] [%],residual activity [9] [%],residual activity [10] [%],residual activity [11] [%],residual activity [12] [%],residual activity [13] [%],residual activity [14] [%],residual activity [15],residual activity [16] [%],residual activity [17],residual activity [18],residual activity [19],residual activity [20] [%]
O=C(c1cc2cc(O)ccc2[nH]1)c1cc2cc(O)ccc2[nH]1,33,5,28,3,73,18,61,19,100,83,,,,,,,,,,
CCN(CC)CCNC(=O)c1c(C)[nH]c(/C=C2\C(=O)Nc3ccc(Cl)cc32)c1C,-1,0,48,13,24,4,,,,,,,,,,,,,,
Cn1sc(=O)n(Cc2ccccc2)c1=O,100,85,,92,67,57,82,92,97,91,,,,,,,,,,
O=C1Cc2c([nH]c3ccc([N+](=O)[O-])cc23)-c2ccccc2N1,110,109,53,29,106,103,,,43,30,120,114,104,100,115% (inactive),118,106% (inactive),104% (inactive),,
COc1cc2nccc(Oc3ccc(NC(=S)NC(=O)c4ccccc4C)cc3)c2cc1OC,28,3,32,7,66,61,81,60,98,87,,,,,95% (inactive),,98% (inactive),91% (inactive),,
c1ccc(-c2cnc(Nc3ccc(OCCN4CCCC4)cc3)s2)cc1,1,1,70,29,61,52,112,56,,,100,106,,,,,,,,
NC(=O)Nc1sc(-c2ccc(F)cc2)cc1C(N)=O,56,4,54,10,78,39,89,61,93,71,114,92,,,104% (inactive),106,102% (inactive),103% (inactive),,
CCOC(=O)c1c(C)[nH]c(/C=C2\C(=O)Nc3ccccc32)c1C,38,53,,,,,,,,,98,99,,,,,,,,
Nc1ncnc2[nH]nc(Nc3ccc(F)cc3)c12,106,106,100,54,91,61,93,55,106,109,98,90,91,95,118% (inactive),106,100% (inactive),96% (inactive),,
Oc1cccc(-c2nc(N3CCOCC3)c3oc4ncccc4c3n2)c1,118,100,91,94,68,84,,,,,49,35,-12,7,,,100% (inactive),96% (inactive),,
O=C(CCCc1ccc(-c2ccccc2F)cc1)Nc1ccc(O)cc1,106,101,,,,,106,100,106,,103,98,82,105,112% (inactive),127,,,,
O=C(Nc1ccc(Cl)cc1)c1ccccc1NCc1ccncc1,17,-1,78,,135,,,,,,,,,69,,,,120% (inactive),,
CN(C)S(=O)(=O)c1ccc2c(c1)/C(=C/c1cc3c([nH]1)CCCC3)C(=O)N2,29,28,31,35,,,91,93,,,,,,,115% (inactive),114,111% (inactive),,,
COc1cc2c(cc1OC)-c1n[nH]c(Nc3cccc(F)c3)c1C2,0,0,44,7,63,79,54,17,,,110,108,,107,,,,113% (inactive),,
O=C1Nc2ccc(Cl)cc2/C1=C/c1cc(Cl)c(O)c(Cl)c1,21,6,84,65,60,40,47,15,97,75,51,64,112,75,,,,,,
O=c1cc(N2CCNCC2)oc2c(-c3ccccc3)cccc12,97,95,94,99,69,65,99,77,98,80,90,99,76,90,80% (inactive),,104% (inactive),95% (inactive),,
O=C(c1ccccc1)c1ccc(N2CCOCC2)cc1O,111,96,87,93,77,53,,63,,,88,94,96,54,92% (inactive),,116% (inactive),,,
CCCC(=O)Oc1ccc2[nH]c(C(=O)c3cc4ccccc4[nH]3)cc2c1,107,89,81,94,104,91,90,108,102,86,100,95,99,79,89% (inactive),,91% (inactive),93% (inactive),,
COc1cc2ncnc(Nc3cccc(Cl)c3)c2cc1OC,103,107,58,29,82,59,,,126,111,,,,,109% (inactive),117,102% (inactive),115% (inactive),,
Cn1c2ccccc2c2c3c(c4c5ccccc5n(CCC#N)c4c21)CNC3=O,113,82,69,79,1,4,50,41,101,,115,112,72,99,93% (inactive),113,95% (inactive),80% (inactive),100% (inactive),116
COc1ccc(-c2cnc3c(-c4ccsc4)cnn3c2)cc1,100,85,77,,72,66,,,,,,,,90,,,,,,
O=C1NC(=O)c2c1c1c3ccccc3[nH]c1n1cncc21,11,10,100,64,68,28,89,72,98,89,75,71,86,76,98% (inactive),90,100% (inactive),86% (inactive),,
Nc1ncnc2c1c(-c1ccc(Oc3ccccc3)cc1)cn2C1CCCC1,36,1,5,-1,67,45,81,41,98,61,99,104,97,98,78% (inactive),99,97% (inactive),105% (inactive),,
CC(C)[C@H](CO)Nc1nc(Nc2cc(N)cc(Cl)c2)c2ncn(C(C)C)c2n1,99,89,28,2,86,39,,,,,98,83,,72,,,,,,
